Screens deposited in PubChem BioAssay by National Center for Advancing Translational Sciences (NCATS).
Sampled rows, rich in hits. Any-hit rate of the full collection: about 19%.
HT1080 IDH1KD tx: qHTS for induction of synthetic lethality in tumor cells producing 2HG: qHTS for the HT-1080-IDH1KD cell line. HT-1080 IDH1 knockdown viability, ATP luminescence, 48 h. Potency, µM (top dose mostly 46.1 µM), inactives show top-dose activity, negative = toxicity, actives largely listed as cytotoxic. 2% of 360,000 active;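 note: potency is the fitted concentration of half-maximal effect; 0% = DMSO wells and -100% = cell-free medium wells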
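IDH1KD HT-1080 cells, 750/well, RPMI + 5% FBS; compound pinned after 2 h settling; 48 h, 37 °C; CellTiter-Glo luminescence; % activity normalised to DMSO and no-cell wells; curves fitted, classed by r2 and efficacy.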
IL-1B inflam inh: qHTS for Inhibitors of Inflammasome Signaling: IL-1-beta AlphaLISA Primary Screen | THP-1 LPS/ATP IL-1B secretion, AlphaLISA, 16 h; active compounds read low | activity change, % at 57.5 µM | 4.7% of 360,000 active; in the data active = activity change below about -50%; inconclusive = mostly about -30% to -49%
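THP-1 cells pretreated 1 hr with compounds (up to 57.5 uM final), then stimulated with LPS (250 ng/mL final) plus ATP (1.25 mM final); secreted IL-1B measured by AlphaLISA after 16 hr, decreased signal indicating inhibition.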
HT1080NT lethal: qHTS for induction of synthetic lethality in tumor cells producing 2HG: qHTS for the HT-1080-NT fibrosarcoma cell line | Potency, µM (highest dose often 46.1 µM), for the others: at the highest dose activity, negative = less viability, most hits filed as cytotoxic | 1.6% of 360,000 active | HT-1080-NT fibrosarcoma viability, CellTiter-Glo ATP luminescence, 48 h;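 note: NT is the 2HG producing partner of a matched IDH1 knockdown line; potency is the fitted concentration of half-maximal effect; 0% = DMSO-treated cells and -100% = media-only wells without cells; nearly all actives have a fitted effect of over 55% in size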
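HT-1080-NT; 750 cells/well; 5% FBS RPMI; 48 h compound, 37 degrees C; CellTiter-Glo luminescence; curve fitting and curve-class assignment.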
DT40 TDP1 no CPT: qHTS for Inhibitors of human tyrosyl-DNA phosphodiesterase 1 (TDP1): qHTS in cells in absence of CPT | 15% of 420,000 active | AID 686978, 2013 | Potency, µM (doses to about 46.2 µM), for the others: top-dose activity change, negative = growth inhibition, most hits filed as inhibitors | DT40 Tdp1-/- hTDP1 cells, no CPT, ATP luminescence, 48 h; note: potency is the fitted concentration of half-maximal effect; nearly all actives have a fitted effect of over 55% in size
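Chicken DT40 Tdp1-/- cells complemented with human TDP1, screened without camptothecin (DMSO vehicle only), 400 cells/well. Compounds pin-transferred, cells incubated at 37 °C for at least 48 hr. Growth read as ATP-dependent luminescence (CellTiter-Glo, 30 min at RT).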
TDP1 cell CPT: qHTS for Inhibitors of human tyrosyl-DNA phosphodiesterase 1 (TDP1): qHTS in cells in presence of CPT; Potency, µM (top dose mostly 46.2 µM), inactives show at the top dose activity change, negative = growth inhibition, usual class: inhibitors; AID 686979, 2013; 12% of 420,000 active; chicken DT40 Tdp1-/-;hTDP1 cells + 20 nM CPT, ATP luminescence, 48 h; note: potency is the fitted concentration of half-maximal effect; nearly all actives have a fitted effect of over 55% in size
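Cell growth measured by CellTiter-Glo luminescence after a minimum 48 h, 37 C compound exposure with 20 nM CPT in Tdp1-knockout DT40 cells stably expressing hTDP1, seeded 400/well; qHTS titration format.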
Starred values were filed as active, the others as inactive; ? = inconclusive; nt = not tested or not shown; [ ] = dose if it differs, or a comment. Unless noted, calls come from the whole dose curve; as a rule, active = well fitted curve in the direction sought with a large enough effect; inconclusive = small, poorly fitted or top-dose-only effect, or another doubt; inactive = no such curve, though single readings can be large; an effect the other way counts as inactive or inconclusive. Unless noted, % is set by controls: 0 for no effect and ±100 for the full control effect.

SMILES	HT1080 IDH1KD tx	IL-1B inflam inh	HT1080NT lethal	DT40 TDP1 no CPT	TDP1 cell CPT
CN(CC(=O)Nc1cccc(F)c1)C(=O)c1cn(-c2ccccc2)nc1-c1ccccc1	-6%	?	-3%	?	?
N=c1oc2ccccc2cc1-c1nc(-c2ccccc2)cs1	1%	-10	-5%	23µM*	?
O=C(O)c1ccc(N/N=C/C2=C(N3CCOCC3)C(=C\c3ccccc3)/CC2)cc1	15µM*	-9	15µM*	21µM*	?
CNC(=O)c1c(NC(=O)c2ccc(S(=O)(=O)N3CCC(C)CC3)cc2)sc2c1CCC2	nt	nt	nt	23µM*	?
C#CCOCCOCCOCCNc1nc(N2CCN(C(=O)CCCCCCCCCCNC(=O)[C@H](CCCCN)n3cc(CCO)nn3)CC2)nc(N2CCN(C(=O)CCCCCCCCCCNC(=O)[C@H](CCCN=C(N)N)n3cc(C[C@@H](C)CC)nn3)CC2)n1	?	-98*	?	?	?
COc1ccc(N(CC(=O)NC2CC3CCC2C3)S(=O)(=O)c2ccc(C)cc2)cc1Cl (centres undefined)	-19%	-13	-1%	23µM*	?
Cc1ccc(S(=O)(=O)N2C[C@]3(O)C[C@@H]4C(=O)N(c5ccccc5)C(=O)[C@@H]4C[C@]3(OC(=O)Nc3cccs3)C2)cc1	16%	-16	2%	?	?
CCC(CC)=NNc1ccc(S(N)(=O)=O)cc1[N+](=O)[O-]	-15%	18	-16%	-2%	-6%
CCn1c(=O)n(CC)c2cc(N3CCCC3)c(NC(=O)c3cc(Cl)ccc3OC)cc21	1%	-64*	15%	21µM*	16µM*
CC(C)C(NC(=O)COc1ccc2ccccc2c1)C(=O)N/N=C/C=C/c1ccccc1 (centres undefined)	3%	-1	-1%	?	13µM*
COc1ccc(Cl)c2sc(N3CCN(C(C)=O)CC3)nc12	3%	-25	3%	-1%	-10%
Cc1cc(-c2ccc(C)c(S(=O)(=O)N3CCN(c4ccc(F)cc4)CC3)c2)on1	-2%	-8	3%	?	-30%
Nc1cccc2c1C(=O)N(C(=O)/C=C/c1ccc(F)cc1)C2=O	18µM*	-78*	?	23µM*	16µM*
CCOC(=O)N1CCN(c2c(NCc3ccc(N(C)C)cc3)c(=O)c2=O)CC1	-3%	-2	16%	-20%	-30%
CC(=O)c1cccc(NC(=O)C(=O)c2cn(CC(=O)N3CCCCC3)c3ccccc23)c1	-5%	-13	-1%	23µM*	26µM*
Cc1cc(C)n2c(NC3CCCCC3)c(CC(C)C)nc2n1	7%	0	21%	18µM*	?
O=c1cc(-c2cc3ccccc3o2)c2cc(O)ccc2o1	?	-16	?	?	-47%
O=C(O)C1CC=CCC1C(=O)Nc1ccc2c(c1)CCC2 (centres undefined)	9%	0	12%	-4%	-18%
COc1ccc(C(C(=O)NCCC(C)C)N(CCN2CCOCC2)C(=O)Cn2nnc3ccccc32)c(OC)c1 (centres undefined)	5%	5	-27%	-17%	-3%
COC(=O)C1CN(Cc2ccccc2)C(=O)C1=O (centres undefined)	0%	16	5%	-23%	7%
CCOC(=O)C1=C(N)OC(CCl)=C(C#N)C1c1ccsc1 (centres undefined)	2%	-2	4%	2.6µM*	2.1µM*
c1ccc(N2CCN(Cc3ccc4c(c3)OCO4)CC2)nc1	5%	-16	-3%	-6%	-9%
Clc1cccc(-c2noc3ncnc(Nc4ccc5c(c4)OCO5)c23)c1	0%	-5	0%	?	-28%
COc1ccc(S(=O)(=O)Cc2ccccc2)cc1N	?	1	-10%	?	9.2µM*
Cc1cc(C)n(C2CC(=O)N(c3cccc(Cl)c3)C2=O)n1 (centres undefined)	22%	7	12%	?	15µM*
SMILES	HT1080 IDH1KD tx	IL-1B inflam inh	HT1080NT lethal	DT40 TDP1 no CPT	TDP1 cell CPT
C[C@H](CO)N1C[C@H](C)[C@@H](CN(C)S(C)(=O)=O)Oc2ccc(NC(=O)c3ccncc3)cc2C1=O	17%	2	20%	8%	-1%
Cc1sc(=NC(=O)c2ccco2)n(C)c1-c1ccc(F)cc1	1%	?	15%	16µM*	?
Cc1nn(Cc2ccc(Cl)cc2)c(C)c1NC(=O)CCCn1nc([N+](=O)[O-])c(Cl)c1C	-4%	?	-5%	?	15µM*
CCOc1[nH]n(-c2ccccc2)c(=O)c1C=Nc1ccc(C)cc1	4%	-25	8%	-18%	?
Cc1c(C(=O)N(Cc2ccco2)Cc2ccccc2Cl)oc2ccc(F)cc12	nt	nt	nt	15µM*	?
O=S(=O)(NCCc1csc(-c2ccc(C(F)(F)F)cc2)n1)c1ccc2c(c1)OCCO2	-2%	24	-4%	15µM*	18µM*
CCOC(=O)c1c(-c2ccccc2)csc1NC(=O)c1cc(-c2cccc(Cl)c2)on1	nt	nt	nt	-15%	2%
CS(=O)(=O)c1ccccc1-c1nc(-c2cccc(Cl)c2)no1	-7%	-23	-14%	?	4%
COc1ccc(-c2cnc(C(O)c3ccc(CN4CCCCC4)cc3)[nH]2)cc1 (centres undefined)	-22%	-14	-8%	-13%	-3%
CO[C@@H]1CN(C)C(=O)c2cc(NS(=O)(=O)c3ccc(C)cc3)ccc2OC[C@H](C)N(Cc2nccs2)C[C@H]1C	15%	42	1%	?	?
CC1C(=O)N2CCCc3cc(S(=O)(=O)N(C)Cc4ccccc4)cc1c32 (centres undefined)	0%	27	2%	?	?
COc1cc(F)ccc1-c1csc(C(O)c2ccc(F)c(F)c2)n1 (centres undefined)	?	-5	?	13µM*	?
CCN(CC)CCCNC(=O)c1cc(-c2ccc(Cl)c(Cl)c2)on1	?	-21	?	23µM*	21µM*
CCOc1cc(/C=N/Nc2nncc(-c3ccccc3)n2)ccc1O	-23%	37	?	?	?
COC(=O)CC(=O)Cc1nc(N)nc(Nc2ccc(C)c(C)c2)n1	4%	26	0%	-20%	-8%
CN(C)c1ccc(C(=O)c2ccc(O)cc2O)cc1	-15%	40	-7%	?	?
COc1cccc(-c2nc(-c3cccc(C)c3)nc3cc(Cl)ccc23)c1	5%	61	20%	-10%	-6%
COCCNC(=O)CSc1cc(-c2ccccc2)c2ccc(OC)cc2n1	?	-9	?	?	-28%
Nc1c(Cl)cc(-c2csc(NCCc3nc4cc(Cl)c(Cl)cc4n3CCCO)n2)cc1Cl	-4%	-18	-5%	?	?
